Screens from PubChem BioAssay.
Shn3 inh set2: reduction of Shn3 3'UTR firefly luciferase signal, primary screen, Schnurri-3 inhibitor project, cell-based, Clone20 osteoblasts, set 2. AID 588674, 2011. Clone20 osteoblast Shn3 3'UTR firefly luciferase, 24 h. hit rate 0.52% among 360,000. inhibition, % at 12.5 µM;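 active = mean inhibition of at least 75% with every replicate also reaching 75%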;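 also: 0% = median of neutral control wells and 100% = pilot-screen positive control compound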
TRPM1 prom inh: inhibitors of MITF-dependent TRPM1 promoter reporter, primary screen, cell-based, SK-MEL-5, single point, luciferase | AID 488899, 2010 | inhibition, % at 12.5 µM | hit rate 0.83% among 330,000 | SK-MEL-5 TRPM1 promoter luciferase, 24 h;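 active = mean inhibition across replicates of 60% or more, whatever share of single replicates reaches that level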
Peg3 promoter: Peg3 promoter-driven luciferase inhibitors, primary screen, cell-based, HeLa, luciferase luminescence; inhibition, % at 20 µM; hit rate 1.7% among 360,000; HeLa PEG-Prom luciferase reporter, overnight;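 active = inhibition of at least 50% at 20 µM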
HIF-2a block: HIF-2a reporter inhibitors, primary screen, luminescence, 786-0 RCC cells. 786-0 RCC cells HIF-2a reporter, luciferase luminescence, overnight. inhibition, % at 18.8 µM. hit rate 0.72% among 360,000. AID 624352, 2012;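 active = inhibition of the luminescence signal of 40% or more relative to plate controls, in a single-dose primary screen at 18.75 µM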
KKLEB cytotox: cytotoxicity in KKLEB CF airway cells, primary screen, cytotoxicity control for CF NF-kB inhibitor project, cell-based, uHTS, fluorescence assay plates. KKLEB CF airway cells viability, ATPlite luminescence, overnight; stronger effect = lower value; cells stimulated with P. aeruginosa culture filtrate. activity change (cytotoxicity), % at 5 µM. hit rate 0.36% among 360,000. AID 602141, 2011;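 active = corrected activity change at or below -50% at 5 µM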
CF NFkB block: inhibitors of PAF-induced NF-kB signaling, primary screen, cell-based, GFP fluorescence, uHTS | inhibition, % at 5 µM | hit rate 0.86% among 360,000 | AID 588850, 2011 | KKLEB NF-kB-GFP reporter, GFP fluorescence overnight;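 active = at least 50% inhibition at 5 µM, scaled per plate between neutral and stimulator controls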;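 also: PAF is a Pseudomonas aeruginosa culture filtrate used as stimulus; plate controls were PAF-stimulated DMSO wells for no effect and unstimulated DMSO wells for full effect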
* = called active by the depositor; nt = no result given. In the library only some 2.7% were active in any assay of this set; here they are far more common.

SMILES	Shn3 inh set2	TRPM1 prom inh	Peg3 promoter	HIF-2a block	KKLEB cytotox	CF NFkB block
CCC(=O)Nc1cccc(-c2ccc(N3CCC(C)CC3)nn2)c1	3	-9	-124	9	-55*	8
c1ccc2c(c1)ccc1ccccc12	-9	-9	19	-1	9	-34
CC(C)(C)OC(=O)C[C@@H]1C/C=C\C[C@@H](CC(=O)N[C@@H](CO)Cc2ccccc2)C(=O)NC[C@@H](c2ccccc2)OC1=O	-11	-12	29	11	-4	-3
Cc1cccc2sc(NC(=O)[C@@H]3CCCN3C(=O)c3cccs3)nc12	10	10	-4	14	7	-13
Cc1cc(C)nc(SCc2ccc(C(=O)N/N=C/c3cccc(O)c3O)cc2)n1	84	42	48	-11	-24	45
c1cncc(-c2ccc3ncnc(NCc4cccs4)c3c2)c1	15	9	11	17	-11	7
CCOC(=O)c1ccn(CSc2c(F)c(F)cc(F)c2F)n1	-12	-12	-5	-3	0	6
CCOC(=O)c1c(S(=O)(=O)N2CCCCC2C)c(C)n(C)c1C (configuration not stated)	-2	6	12	4	-6	5
C=C(C)[C@@H]1CC[C@]2(C(=O)O)CC[C@]3(C)C(CCC4[C@@]5(C)CC[C@H](O)C(C)(C)C5CC[C@]43C)C12 (some centres not stated)	7	nt	90*	2	-76*	79*
CC(C)(C)c1ccc(C(=O)N2CCC2(C)C(=O)NCc2cccs2)cc1 (configuration not stated)	9	nt	11	19	-3	-47
COc1ccc(-c2nn(-c3ccccc3)cc2C(=O)N/N=C/c2ccc([N+](=O)[O-])o2)cc1	27	90*	30	-2	-19	6
COc1ccc(/C=C2\SC(=S)N(CCC(=O)Nc3ccc(C(=O)O)cc3)C2=O)cc1	-16	-13	-1	8	-2	6
CCOc1ccc(N2C(=O)CC(Sc3nnnn3-c3ccccc3)C2=O)cc1 (configuration not stated)	92*	8	96*	-1	1	49
N#Cc1ccccc1NC(=O)COC(=O)/C=C/c1cn(-c2ccccc2)nc1-c1ccc(Cl)cc1	-40	25	27	15	-33	5
CCOC(=O)N1CCN(C(=O)c2ccc3c(c2)N(C)C(=O)/C(=C\c2ccc(OCC)c(OC)c2)S3)CC1	46	15	53*	14	-16	28
O=C(CCl)Nc1ccc(N2CCCCCC2)cc1	-12	-11	84*	5	8	-11
O=C(O)CCN1C(=O)/C(=C\c2cccc(Oc3ccccc3)c2)SC1=S	12	-10	-27	72*	2	-8
COc1ccccc1C(=O)NCCC(=O)OCC(=O)Nc1ccc(S(N)(=O)=O)cc1	-6	-14	-23	7	2	13
O=C(Nc1ccc(S(=O)(=O)Nc2ccnn2-c2ccccc2)cc1)C(F)(F)F	5	-3	1	-2	10	-1
CC(=O)c1cccc(NC(=O)COC(=O)Cn2cnc3ccccc32)c1	-15	-5	-4	11	-86*	19
Cn1cccc1/C=C1\SC(=Nc2ccccc2)NC1=O	-103	-9	-268	-262	4	12
O=C(Nc1cccc(-c2cccc(Cl)c2)c1)C1CCN(Cc2ccc(CO)o2)CC1	5	-2	54*	-14	-24	40
O=C(NCc1ccco1)/C(=C/c1ccc(F)cc1)NC(=O)c1ccccc1	6	4	6	14	4	-3
COc1ccccc1CNS(=O)(=O)c1cc(CN2C(=O)c3cccnc3C2=O)ccc1OC	1	1	13	11	9	12
OCCN1CCOCCOc2ccccc2OCCOCC1	-2	15	2	23	2	-5
